Results taken from PubChem BioAssay (Tox21).
Records with an inconclusive call do not appear. Active and inactive are the calls of the source. Unless noted, calls come from the whole dose curve; as a rule, active = well fitted curve in the direction sought with a large enough effect in the repeat runs; inconclusive = weak or mixed curves; inactive = no such curve, though single readings can be large; an effect the other way counts as inactive or inconclusive.

How the values were obtained:
[1] = qHTS assay to identify small molecule agonists of the RXR signaling pathway - cell viability counter screen (AID 1159529);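 note: HEK 293T cells carrying an RXR-alpha UAS beta-lactamase reporter; nearly all actives have a fitted effect of over 50% in size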
Outline: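 Steps: seed RXR-alpha-UAS-bla HEK 293T cells in assay medium containing 2% charcoal-stripped FBS; incubate 5 hr; add compounds in DMSO; incubate 16 hr at 37 C; after the bla read, add CellTiter-Glo and read luminescence at 30 min.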

[2] = qHTS assay to identify small molecule antagonists of the retinoid acid receptor (RAR) signaling pathway - cell viability counter screen (AID 1159551); note: nearly all actives have a fitted effect of over 35% in size
Outline: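 Seed C3RL4 cells; next day add compound, then retinol to 1 uM final; incubate 6 h at 37 C; add CellTiter-Glo; read luminescence after 30 min at RT.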

[3] = qHTS assay to identify small molecule antagonists of the retinoic acid receptor (RAR) signaling pathway (AID 1159552; note: nearly all actives have a fitted effect of over 50% in size)
Outline: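 Retinol at 1 uM final stimulated RARE-luciferase expression in C3RL4 cells exposed to test compounds for 6 hr at 37 C. Reduced luminescence, read 30 min after detection reagent, indicated pathway antagonism.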

[4] = qHTS assay to identify small molecule agonists of the retinoic acid receptor (RAR) signaling pathway (AID 1159553); note: potency is the fitted concentration of half-maximal effect
Outline: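 Activation of retinol signaling was monitored via a RARE luciferase reporter in C3RL4 cells. After 6 hr compound treatment at 37 C, detection reagent was added for 30 min at room temperature before luminescence reading.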

[5] = qHTS assay to identify small molecule antagonists of the estrogen related receptor (ERR) signaling pathway from Tox21 library - cell viability counter screen (AID 1224834); note: nearly all actives have a fitted effect of over 30% in size
Outline: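 CellTiter-Fluor fluorescence measured; ERR cells; 17.5 h compound incubation at 37 C; 30 min reagent step.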

[6] = target: Luciferin 4-monooxygenase (Photinus pyralis) (UniProt P08659); assay: qHTS assay to identify small molecule inhibitors of firefly luciferase (AID 1224835); note: nearly all actives have a fitted effect of over 25% in size; note: potency is the fitted concentration of half-maximal effect
Chain of Luciferin 4-monooxygenase (Photinus pyralis) (P08659 whole entry, looked up): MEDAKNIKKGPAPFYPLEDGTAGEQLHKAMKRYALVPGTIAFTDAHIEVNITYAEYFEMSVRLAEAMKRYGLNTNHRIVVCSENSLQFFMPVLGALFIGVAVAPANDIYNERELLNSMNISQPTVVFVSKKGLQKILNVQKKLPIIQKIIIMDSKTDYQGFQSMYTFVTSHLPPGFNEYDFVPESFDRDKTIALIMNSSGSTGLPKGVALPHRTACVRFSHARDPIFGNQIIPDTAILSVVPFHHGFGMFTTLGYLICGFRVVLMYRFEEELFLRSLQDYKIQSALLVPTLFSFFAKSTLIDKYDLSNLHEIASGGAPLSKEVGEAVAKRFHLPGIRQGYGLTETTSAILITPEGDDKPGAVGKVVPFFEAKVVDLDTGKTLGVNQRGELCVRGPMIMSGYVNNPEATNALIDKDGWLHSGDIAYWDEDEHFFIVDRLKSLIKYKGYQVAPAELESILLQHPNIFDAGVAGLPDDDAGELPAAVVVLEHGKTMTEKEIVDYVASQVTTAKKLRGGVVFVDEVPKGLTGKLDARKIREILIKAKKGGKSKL
Outline: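 Biochemical qHTS: compounds run as interplate titrations against purified firefly enzyme, with D-luciferin and ATP each at its KM concentration. Light output recorded by CCD imaging.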

[7] = qHTS assay to identify small molecule agonists of the constitutive androstane receptor (CAR) signaling pathway - cell viability counter screen (AID 1224836); note: nearly all actives have a fitted effect of over 45% in size
Outline: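 Cells were seeded and incubated 4 hrs. Compounds were added across 15 concentrations together with PK11195 at 0.75 uM final. Plates were incubated 23 hrs at 37 C. CellTiter-Fluor was added and fluorescence measured.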

[8] = qHTS assay to identify small molecule antagonists of the constitutive androstane receptor (CAR) signaling pathway - cell viability counter screen (AID 1224837); note: nearly all actives have a fitted effect of over 45% in size
Outline: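 Using CellTiter-Fluor, viability is scored in HepG2 cells stably carrying hCAR and a 2.2kb CYP2B6 reporter after 23 hr compound exposure across 15 concentrations, with CITCO present at 50 nM.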

[9] = target: Nuclear receptor subfamily 1 group I member 3 (Homo sapiens) (UniProt Q14994); assay: qHTS assay to identify small molecule antagonists of the constitutive androstane receptor (CAR) signaling pathway (AID 1224838);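 note: HepG2 cells stably expressing hCAR with CYP2B6 luciferase reporter stimulated by CITCO; nearly all actives have a fitted effect of over 40% in size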
Chain of Nuclear receptor subfamily 1 group I member 3 (Homo sapiens) (Q14994 whole entry, looked up): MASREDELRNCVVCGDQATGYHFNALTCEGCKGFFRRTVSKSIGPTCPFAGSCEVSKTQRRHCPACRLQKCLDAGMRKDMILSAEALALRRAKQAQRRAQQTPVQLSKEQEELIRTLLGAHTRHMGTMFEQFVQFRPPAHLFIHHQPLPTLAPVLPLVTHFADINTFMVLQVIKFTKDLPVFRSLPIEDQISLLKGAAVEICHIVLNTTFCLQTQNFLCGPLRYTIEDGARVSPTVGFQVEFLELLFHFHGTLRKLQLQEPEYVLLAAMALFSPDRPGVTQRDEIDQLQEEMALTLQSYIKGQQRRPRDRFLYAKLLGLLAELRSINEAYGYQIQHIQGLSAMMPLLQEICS
Outline: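 Reporter luminescence was quantified after 24 h exposure of hCAR/CYP2B6-2.2kb double-stable HepG2 cells to compounds at 15 concentrations in the presence of 50 nM CITCO final.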

[10] = target: Nuclear receptor subfamily 1 group I member 3 (Homo sapiens) (UniProt Q14994); assay: qHTS assay to identify small molecule agonists of the constitutive androstane receptor (CAR) signaling pathway (AID 1224839);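 note: HepG2 cells stably carrying human CAR and a CYP2B6 luciferase reporter; nearly all actives have a fitted effect of over 15% in size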
Outline: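 Cells were plated and incubated 4 hrs, then dosed with compounds at 15 concentrations. PK11195 was added to 0.75 uM final. After 24 hrs at 37 C, luciferase luminescence was measured.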

[11] = qHTS assay to identify small molecule antagonists of the estrogen related receptor signaling pathway with the pleiotropic PPARgamma coactivator (PGC) from Tox21 10K library - cell viability counter screen (AID 1224840; active = well fitted cell-killing curve with a large enough effect in the repeat runs, not every such curve was filed as active; note: nearly all actives have a fitted effect of over 40% in size)
Outline: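 Here the PGC/ERR cells serve as a cytotoxicity control: they are exposed to compounds for 17.5 hours at 37 C, and live-cell signal is quantified using CellTiter-Fluor fluorescence.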

[12] = target: Thyrotropin receptor (Homo sapiens) (UniProt P16473); assay: qHTS assay to identify small molecule agonists of the thyroid stimulating hormone receptor (TSHR) signaling pathway (AID 1224843; calls by dose curve; note: nearly all actives have a fitted effect of over 45% in size)
Chain of Thyrotropin receptor (Homo sapiens) (P16473 whole entry, looked up): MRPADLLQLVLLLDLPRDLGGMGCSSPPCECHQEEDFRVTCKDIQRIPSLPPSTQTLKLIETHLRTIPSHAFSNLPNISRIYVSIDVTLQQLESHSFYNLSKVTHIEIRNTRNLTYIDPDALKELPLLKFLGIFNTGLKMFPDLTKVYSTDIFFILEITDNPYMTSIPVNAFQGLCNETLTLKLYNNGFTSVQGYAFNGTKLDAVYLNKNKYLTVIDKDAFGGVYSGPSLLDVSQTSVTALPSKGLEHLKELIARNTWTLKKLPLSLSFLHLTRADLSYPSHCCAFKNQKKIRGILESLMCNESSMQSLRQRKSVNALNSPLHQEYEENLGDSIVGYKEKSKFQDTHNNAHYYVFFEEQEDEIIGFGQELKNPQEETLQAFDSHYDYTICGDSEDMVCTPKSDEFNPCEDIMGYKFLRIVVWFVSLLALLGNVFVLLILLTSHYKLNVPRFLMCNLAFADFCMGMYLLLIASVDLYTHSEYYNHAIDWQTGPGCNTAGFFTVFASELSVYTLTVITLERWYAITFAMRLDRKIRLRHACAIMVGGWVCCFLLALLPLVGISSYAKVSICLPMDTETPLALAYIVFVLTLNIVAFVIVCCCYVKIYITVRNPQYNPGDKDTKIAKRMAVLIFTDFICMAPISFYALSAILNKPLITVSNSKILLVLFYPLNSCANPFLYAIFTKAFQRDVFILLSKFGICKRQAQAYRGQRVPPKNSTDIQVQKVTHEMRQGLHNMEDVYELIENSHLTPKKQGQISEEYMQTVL
Outline: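 Steps: seed 800 TSHR-HEK293 cells per well; add test compound and hold 30 min at ambient temperature; dispense cAMP-d2 then anti-cAMP cryptate; incubate 1 h at ambient; measure fluorescence intensity.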

[13] = qHTS assay to identify small molecule agonists of the hypoxia (HIF-1) signaling pathway - cell viability counter screen (AID 1224844; calls by dose curve; note: nearly all actives have a fitted effect of over 50% in size)
Outline: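 Multiplexed with the HRE beta-lactamase assay, this viability read used CellTiter-Glo luminescence (30 min, RT) on HRE-bla ME-180 cells treated 17 hrs with compounds in 0.5% dialyzed FBS medium.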

[14] = qHTS assay to identify small molecule agonists of H2AX (AID 1224845; active = well fitted activation curve with a large enough effect in the signal ratio in the repeat runs, not every such curve was filed as active; the % refers to the signal ratio)
Outline: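 Wild-type CHO-K1 cells, plated overnight, exposed 3hr at 37C to 15 concentrations (0.76% DMSO final). Lysed, then HTRF anti-pH2AX (S139) cryptate and anti-H2AX-d2 antibodies, 24 hr room temperature; 665/620 nm emission read.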

[15] = qHTS assay to identify small molecule agonists of the hypoxia (HIF-1) signaling pathway (AID 1224846; active = well fitted activation curve with a large enough effect in the signal ratio in the repeat runs, not every such curve was filed as active; the % refers to the signal ratio)
Outline: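 Hypoxia-pathway activation was scored as increased beta-lactamase from an HRE-controlled reporter in ME-180 cells; plated at 2,000 cells per well with 0.5% dialyzed FBS, they were exposed 17 hrs to compounds and then given CCF4-AM.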

[16] = qHTS assay to identify small molecule agonists of H2AX - cell viability counter screen (AID 1224847; calls by dose curve; note: top concentration of the series differs between compounds; nearly all actives have a fitted effect of over 30% in size)
Outline: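 Cytotoxicity counter screen in wild-type CHO-K1 cells: a 3 hr compound treatment at 37C across 15 concentrations, followed by CellTiter-Glo luminescence to gauge viable cells.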

[17] = qHTS RealTime-Glo MT Cell Viability Assay in HepG2 cells - 24 hour (AID 1224867); note: nearly all actives have a fitted effect of over 50% in size
Outline: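 qHTS, HepG2, 600 cells/well, RealTime-Glo (NanoLuc + prosubstrate) added with cells; 5 h preincubation; DMSO compound addition; 37 C; luminescence at 0/8/16/24/32/40 h.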

[18] = qHTS assay to identify small molecule antagonists of the estrogen related receptor signaling pathway with the pleiotropic PPARgamma coactivator (PGC) from Tox21 10K library (AID 1224841; call rule not given here)
Outline: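 Each well held 2,000 PGC/ERR cells, pre-incubated six hours (37 C, 5% CO2). Test substances in DMSO were added by pin tool and left for 18 h at 37 C before luciferase detection by One-Glo.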

[19] = qHTS assay to identify small molecule antagonists of the estrogen related receptor (ERR) signaling pathway from Tox21 library (AID 1224848); note: nearly all actives have a fitted effect of over 50% in size
Outline: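 Luminescent reporter read-out (ONE-Glo) from NTP's ERR cell line after 18 h treatment at 37 C with DMSO-dissolved Tox21 compounds; cells pre-plated 6 h beforehand at 2,000 per well.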

[20] = qHTS assay to identify small molecule agonists of the estrogen related receptor (ERR) signaling pathway from Tox21 library (AID 1224849; calls by dose curve; note: nearly all actives have a fitted effect of over 15% in size); details: ERR reporter cell line, ONE-Glo luciferase, 18 h; at 92.4 µM (top of the series) unless noted
Outline: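 Six hours post-seeding at 37 C/5% CO2, ERR cells receive DMSO-solubilised compounds; after 18 h at 37 C, ONE-Glo reagent is applied and luminescence recorded.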
% is set by controls: 0 for no effect and ±100 for the full control effect.

COCCc1ccccn1
inactive: outcome [1] | outcome [2] | outcome [3] | Potency [4] | outcome [5] | Potency [6] | outcome [7] | outcome [8] | Potency [9] | Potency [10] | outcome [11] | outcome [12] | outcome [13] | outcome [14] | outcome [15] | outcome [16] | outcome [17]

CC(C)C[C@@H]1[C@H](c2ccccc2)OC(=O)N1CCCN1CCCCCC1
inactive: outcome [1] | outcome [2] | outcome [3] | Potency [4] | outcome [5] | Potency [6] | outcome [7] | outcome [8] | Potency [9] | Potency [10] | outcome [11] | outcome [18] | outcome [13] | outcome [14] | outcome [15] | Potency [19] | activity change, positive = activation [20] 0.937% [at 42.5 µM] | outcome [17]

CNCCS(=O)(=O)O
inactive: outcome [1] | outcome [2] | outcome [3] | Potency [4] | outcome [5] | Potency [6] | outcome [7] | outcome [8] | Potency [9] | Potency [10] | outcome [11] | outcome [12] | outcome [13] | outcome [14] | outcome [15] | outcome [16] | outcome [17]

COC(=O)c1cc(Cl)cc(Cl)c1
inactive: outcome [1] | outcome [2] | outcome [3] | Potency [4] | outcome [5] | Potency [6] | outcome [7] | outcome [8] | Potency [9] | Potency [10] | outcome [11] | outcome [12] | outcome [13] | outcome [14] | outcome [15] | outcome [16] | outcome [17]

CC(C)NCC(O)c1ccc2ccccc2c1 (stereo not given)
inactive: outcome [1] | outcome [2] | outcome [3] | Potency [4] | outcome [5] | Potency [6] | outcome [7] | outcome [8] | Potency [9] | Potency [10] | outcome [11] | outcome [12] | outcome [13] | outcome [14] | outcome [15] | outcome [16] | outcome [17]

CCCCCc1cccc(=O)o1
inactive: outcome [1] | outcome [2] | outcome [3] | Potency [4] | outcome [5] | Potency [6] | outcome [7] | outcome [8] | Potency [9] | Potency [10] | outcome [11] | outcome [12] | outcome [13] | outcome [14] | outcome [15] | outcome [16] | outcome [17]

c1ccc2c(CC3=NCCN3)cccc2c1
inactive: outcome [1] | outcome [2] | outcome [3] | Potency [4] | outcome [5] | Potency [6] | outcome [7] | outcome [8] | Potency [9] | Potency [10] | outcome [11] | outcome [18] | outcome [13] | outcome [14] | outcome [16] | Potency [19] | activity change, positive = activation [20] 4.17% [at 42.5 µM] | outcome [17]

O=C1CCCCO1
inactive: outcome [1] | outcome [2] | outcome [3] | Potency [4] | outcome [5] | Potency [6] | outcome [7] | outcome [8] | Potency [9] | Potency [10] | outcome [11] | outcome [12] | outcome [13] | outcome [14] | outcome [15] | outcome [16] | outcome [17]

CCOc1cccc(N)c1
inactive: outcome [1] | outcome [2] | outcome [3] | Potency [4] | outcome [5] | Potency [6] | outcome [7] | outcome [8] | Potency [9] | Potency [10] | outcome [11] | outcome [12] | outcome [13] | outcome [14] | outcome [15] | outcome [16] | outcome [17]

CCC(=O)c1c(O)cc(O)cc1O
inactive: outcome [1] | outcome [2] | outcome [3] | Potency [4] | outcome [5] | Potency [6] | outcome [7] | outcome [8] | Potency [9] | Potency [10] | outcome [11] | outcome [12] | outcome [13] | outcome [14] | outcome [15] | outcome [16] | activity change, positive = activation [20] -13.5% [at 42.5 µM] | outcome [17]

CCC(C)C(=O)OCCc1ccccc1 (stereo not given)
inactive: outcome [1] | outcome [2] | outcome [3] | Potency [4] | outcome [5] | outcome [7] | outcome [8] | Potency [9] | Potency [10] | outcome [11] | outcome [12] | outcome [13] | outcome [14] | outcome [15] | outcome [16] | outcome [17]
active: Potency [6] 50.2 µM

CC1c2ccccc2CN1NC(=O)c1ccc(Cl)c(S(N)(=O)=O)c1 (stereo not given)
inactive: outcome [1] | outcome [2] | outcome [3] | Potency [4] | outcome [5] | Potency [6] | outcome [7] | outcome [8] | Potency [9] | Potency [10] | outcome [11] | outcome [12] | outcome [13] | outcome [14] | outcome [15] | outcome [16] | Potency [19] | activity change, positive = activation [20] 3.24% [at 42.5 µM] | outcome [17]

Cc1cc(C)c(C(=O)O)c(C)c1
inactive: outcome [1] | outcome [2] | outcome [3] | Potency [4] | outcome [5] | Potency [6] | outcome [7] | outcome [8] | Potency [9] | Potency [10] | outcome [11] | outcome [12] | outcome [13] | outcome [14] | outcome [15] | outcome [16] | outcome [17]

CC(C)NC(=O)c1ccc(C=O)cc1
active: Potency [4] 26.6 µM | Potency [6] 17.4 µM
inactive: outcome [1] | outcome [2] | outcome [3] | outcome [5] | outcome [7] | outcome [8] | Potency [9] | Potency [10] | outcome [11] | outcome [12] | outcome [13] | outcome [14] | outcome [15] | outcome [16] | outcome [17]

CC1(C)Cc2cccc(N)c2O1
inactive: outcome [1] | outcome [2] | outcome [3] | Potency [4] | outcome [5] | Potency [6] | outcome [7] | outcome [8] | Potency [9] | Potency [10] | outcome [11] | outcome [12] | outcome [13] | outcome [14] | outcome [15] | outcome [16] | outcome [17]
